Experimental data as given in PubChem BioAssay (NCATS).

Target: Glucocorticoid receptor (Homo sapiens) (UniProt P04150)
Test: GR-GFP Redistribution (AID 450)
Details: U2OS GR-GFP nuclear translocation, laser cytometry, 2 h; series mostly up to 20.6 µM;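 active = compounds whose dose series gives a full or clear partial fitted curve of increased nuclear translocation; inconclusive = weak partial curve or effect only at the top dose; inactive = no dose-dependent translocation response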
Potency is the fitted concentration of half-maximal effect.

Sequence of Glucocorticoid receptor (Homo sapiens) (P04150 whole entry, looked up): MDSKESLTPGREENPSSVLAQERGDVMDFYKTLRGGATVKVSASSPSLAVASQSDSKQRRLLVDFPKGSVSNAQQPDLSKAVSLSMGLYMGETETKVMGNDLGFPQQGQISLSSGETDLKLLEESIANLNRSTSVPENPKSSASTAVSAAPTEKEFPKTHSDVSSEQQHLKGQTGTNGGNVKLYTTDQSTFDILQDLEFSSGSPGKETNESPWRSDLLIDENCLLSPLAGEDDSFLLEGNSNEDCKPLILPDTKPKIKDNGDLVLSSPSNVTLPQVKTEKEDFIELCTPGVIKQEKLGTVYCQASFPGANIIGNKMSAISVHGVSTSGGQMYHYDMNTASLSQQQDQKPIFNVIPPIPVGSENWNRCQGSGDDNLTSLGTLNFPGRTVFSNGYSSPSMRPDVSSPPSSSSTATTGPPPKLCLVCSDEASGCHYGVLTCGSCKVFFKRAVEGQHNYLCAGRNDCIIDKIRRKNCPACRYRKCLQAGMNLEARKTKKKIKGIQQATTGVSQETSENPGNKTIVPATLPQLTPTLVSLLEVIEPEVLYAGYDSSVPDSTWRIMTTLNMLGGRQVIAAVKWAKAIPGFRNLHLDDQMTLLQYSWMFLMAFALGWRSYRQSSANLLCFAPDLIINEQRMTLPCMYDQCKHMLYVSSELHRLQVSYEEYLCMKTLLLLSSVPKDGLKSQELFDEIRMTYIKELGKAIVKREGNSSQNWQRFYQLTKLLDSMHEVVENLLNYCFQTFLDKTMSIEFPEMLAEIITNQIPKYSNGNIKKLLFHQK

Potency, inactive:
CCCC1CC(=O)OC1(C)C(=O)CSc1n[nH]c(-c2ccccc2)n1 (stereo unspecified) > 20.6 µM
Cc1nc(N2CCN(Cc3ccccc3)CC2)c(C#N)c2c1COC(C)(C)C2 > 20.6 µM
CC(=O)c1cc(CN2CCCCC2)cc(OC(C)C)c1 > 20.6 µM
CCOC(=O)/C(C#N)=C1\Nc2ccccc2N=C1N(CC(C)C)CC(C)C > 20.6 µM
Cc1cc(=O)oc2c(CN3CCC(C)CC3)c(O)c(Cl)cc12 > 20.6 µM
Cn1c(OCc2ccco2)nc2c1c(=O)n(Cc1ccc(Cl)c(Cl)c1)c(=O)n2C > 20.6 µM
CC1(C)Cc2c(sc3nc(SCC#N)n(C4CCCCC4)c(=O)c23)CO1 > 20.6 µM
CCCCCCSC1=C(C#N)C(c2ccccc2)CC(=O)N1 (stereo unspecified) > 20.6 µM
Cc1ccc(-n2c(=O)c3c4c(sc3n3c(C)nnc23)COC(C(C)C)C4)cc1 (stereo unspecified) > 20.6 µM
N#CCSc1nc2c(cc1C#N)CCCCCC2 > 20.6 µM
CCC(=O)Nc1nc2ccccc2n1Cc1ccccc1C > 20.6 µM
CNC(=O)CC(C(=O)O)c1ccc(OC(C)C)cc1 (stereo unspecified) > 20.6 µM
CCOC(=O)c1c(SC)nc(SC)c2c1CCC2 > 20.6 µM
Cn1nnc2c(sc3nc(N4CCOCC4)c4c(c32)CCCC4)c1=O > 20.6 µM
c1ccc(C2Nc3ccccc3-c3nc4ccccc4n32)nc1 (stereo unspecified) > 20.6 µM
Cc1cc(C)n(CC2CC(=O)N(c3ccc(F)c(Cl)c3)C2=O)n1 (stereo unspecified) > 20.6 µM
